Rows were chosen to be rich in hits. Some 3.1% of all compounds tested hit in one or more screens of this group.
TDP1 block – qHTS Assay for Inhibitors of Tyrosyl-DNA Phosphodiesterase (TDP1); AID 485290, 2010; recombinant TDP1, AlphaScreen DNA substrate cleavage; Potency, µM (titrated, usually from 130 µM), inactives show top-dose activity change, negative = inhibition, hits mostly inhibitors; Tyrosyl-DNA phosphodiesterase 1 (Homo sapiens), Q9NUW8; actives 0.28% (n = 350,000); further: on the % scale 0 is the no-effect control and ±100 the full control effect; nearly all actives have a fitted effect of over 40% in size
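Steps: enzyme plus compound, 15 min RT; add biotin/phosphotyrosine-FITC oligonucleotide (15 nM final), react 5 min; add donor/acceptor beads (10 ug/ml final), 10 min; read AlphaScreen. Tdp1 at 1 nM final.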
Pin1 inh – qHTS Assay to Find Inhibitors of Pin1; Potency, µM (top dose mostly 115 µM), inactives show at the top dose activity, negative = inhibition, usual class: inhibitors; Peptidyl-prolyl cis-trans isomerase NIMA-interacting 1 (Homo sapiens), Q13526; actives 0.009% (n = 390,000); Pin1 FP peptide displacement, HiFluor488, 10 min; active means well fitted inhibition curve with a large enough effect in the polarisation, with a control signal flat, not every such curve was filed as active; inconclusive means small, poorly fitted or top-dose-only effect, or effect the other way, or a change in a side signal; inactive means no such curve, though single readings can be large or run the other way; the % refers to the polarisation; further: on the % scale 0 is the no-effect control and ±100 the full control effect
Target sequence (Q13526 whole entry, looked up): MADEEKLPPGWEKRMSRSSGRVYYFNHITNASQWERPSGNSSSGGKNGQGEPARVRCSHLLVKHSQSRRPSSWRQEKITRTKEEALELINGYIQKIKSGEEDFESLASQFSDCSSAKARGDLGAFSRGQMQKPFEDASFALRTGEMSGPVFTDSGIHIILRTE
VDR inhibitor – Inhibitors of the vitamin D receptor (VDR): qHTS | Vitamin D3 receptor (Homo sapiens), P11473 | VDR-SRC2-3 peptide fluorescence polarization, 2 h | Potency, µM, without a hit: max response, negative = inhibition, hits mostly inhibitors | actives 0.93% (n = 400,000) | AID 504847, 2011; further: on the % scale 0 is the no-effect control and ±100 the full control effect
Target sequence (P11473 whole entry, looked up): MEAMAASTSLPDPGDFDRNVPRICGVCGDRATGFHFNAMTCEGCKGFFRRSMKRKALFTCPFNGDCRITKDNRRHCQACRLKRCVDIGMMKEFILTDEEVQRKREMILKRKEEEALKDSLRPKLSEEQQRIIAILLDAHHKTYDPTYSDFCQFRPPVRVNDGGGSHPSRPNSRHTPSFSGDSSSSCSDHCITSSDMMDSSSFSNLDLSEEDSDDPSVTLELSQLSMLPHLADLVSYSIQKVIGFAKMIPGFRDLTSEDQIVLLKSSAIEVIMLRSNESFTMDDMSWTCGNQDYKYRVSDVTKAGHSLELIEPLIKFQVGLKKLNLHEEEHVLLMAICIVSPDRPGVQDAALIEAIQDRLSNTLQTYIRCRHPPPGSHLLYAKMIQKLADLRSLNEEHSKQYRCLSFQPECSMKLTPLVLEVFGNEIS
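Compounds are added to VDR with labelled SRC2-3 coactivator peptide and held 2 h at room temperature. Inhibition of the VDR–peptide interaction is then read as a change in fluorescence polarization.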
S-ASM inh – Inhibitors of Secretory Acid Sphingomyelinase (S-ASM): qHTS; Sphingomyelin phosphodiesterase (Homo sapiens), P17405; placental ASM, HMU-PC fluorogenic substrate, 60 min; Potency, µM (top dose mostly 57.5 µM), for the others: top-dose activity change, negative = inhibition, most hits filed as inhibitors; actives 0.006% (n = 340,000); AID 504937, 2011
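Human placenta-derived ASM enzyme was preincubated with compound for 10 minutes at room temperature, then given fluorogenic substrate HMU-PC0 (9 uM final) for 60 minutes at 37 °C; a pH 10 stop preceded fluorescence reading at Ex 386/Em 447 nm.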
Tb PFK block – qHTS Assay to Find Inhibitors of T. brucei phosphofructokinase | ATP-dependent 6-phosphofructokinase (Trypanosoma brucei brucei), O15648 | T. brucei PFK, ADP-Glo luminescence | Potency, µM (doses to about 57.5 µM), for inactives: top-dose activity, negative = inhibition, hits mostly inhibitors | actives 0.17% (n = 330,000);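 further: 0% = uninhibited 1x PFK enzyme wells and -100% = no-enzyme wells; nearly all actives have a fitted effect of over 60% in size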
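Activity is normalized to no-enzyme wells (full inhibition) and 1.25 nM enzyme wells (no inhibition). Reaction: 0.5 mM F6P, 0.1 mM ATP, 45 min RT, ADP-Glo luminescence; concentration-response curves fitted and classed by quality.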
PLK1 PBD inh – qHTS for Inhibitors of PLK1-PDB (polo-like kinase 1 - polo-box domain): Primary Screen. Serine/threonine-protein kinase PLK1 (Homo sapiens), P53350. Plk1 PBD binding of FITC phosphopeptide, fluorescence polarization. Potency, µM, inactives show max response, negative = inhibition, hits mostly inhibitors. actives 2.8% (n = 360,000); further: series mostly up to about 57 µM; on the % scale 0 is the no-effect control and ±100 the full control effect; nearly all actives have a fitted effect of over 65% in size
Starred values were filed as active, the others as inactive; [ ] = another dose, or the depositor's remark. Unless noted, the call rests on the fitted dose curve; in most records, active means well fitted curve in the direction sought with a large enough effect; inconclusive means small, poorly fitted or top-dose-only effect, or another doubt; inactive means no such curve, though single readings can be large; an effect the other way counts as inactive or inconclusive. Potency means the concentration at half of the fitted maximal effect.

`Cc1cc(OC(C)C(=O)NCc2ccncc2)c2c(C)c(C)c(=O)oc2c1` (stereo not drawn) gave TDP1 block -15%, Pin1 inh 3%, VDR inhibitor inconclusive, S-ASM inh -1%, Tb PFK block 1% and PLK1 PBD inh 12µM*.
`COc1cccc(C2=NOC(C(=O)NC(C)(C)C)C2)c1` (stereo not drawn) gave TDP1 block -2%, Pin1 inh 1%, VDR inhibitor -12%, S-ASM inh 0%, Tb PFK block 1% and PLK1 PBD inh -10%.
For c1cncc(-c2nn3c(Cn4cnc5ccccc54)nnc3s2)c1 the results were TDP1 block 8%, Pin1 inh -4%, VDR inhibitor -99%, S-ASM inh -9%, Tb PFK block inconclusive and PLK1 PBD inh 4.7µM*.
COc1ccc(CCNC(=O)CCn2c(=O)c3ccccc3n(Cc3ccccc3F)c2=O)cc1OC was read as TDP1 block 0%, Pin1 inh -4% and VDR inhibitor 3%.
`Cc1ccc(N2CCN(C(=S)c3ccc(-c4cccc([N+](=O)[O-])c4)o3)CC2)cc1` gave TDP1 block 5%, Pin1 inh -2%, VDR inhibitor inconclusive, S-ASM inh -3%, Tb PFK block inconclusive and PLK1 PBD inh 30µM*.
`O=C(Nc1ccccc1C(=O)O)c1cccc(NS(=O)(=O)c2ccc(Br)cc2)c1` gave Pin1 inh -8%, VDR inhibitor inconclusive, S-ASM inh 6%, Tb PFK block -1% and PLK1 PBD inh 42µM*.
For COc1ccc(-c2csc(NC3=NCCCCC3)n2)cc1 the results were TDP1 block 8%, Pin1 inh -2%, VDR inhibitor 4%, S-ASM inh 0%, Tb PFK block 9% and PLK1 PBD inh -2%.
`COc1ccc(-n2ncc3c2CC(C)(C)CC3NC(=O)c2c(C)cc(=O)oc2C)cc1` (stereo not drawn) gave TDP1 block 1%, Pin1 inh -2%, VDR inhibitor inconclusive, S-ASM inh -1%, Tb PFK block 2% and PLK1 PBD inh 24µM*.
Cc1ccccc1NC(=O)CSc1nnc(-c2ccco2)c(-c2ccco2)n1 was read as TDP1 block -12%, VDR inhibitor inconclusive, S-ASM inh -13%, Tb PFK block inconclusive and PLK1 PBD inh 27µM*.
CC(=O)c1ccc(-c2ccc(C(=O)Nc3nc(-c4ccccn4)cs3)o2)cc1 was read as TDP1 block 2%, Pin1 inh 17%, VDR inhibitor -18%, S-ASM inh 20%, Tb PFK block 2% and PLK1 PBD inh 27µM*.
`CC(NC(=O)c1ccc(S(=O)(=O)C(F)F)cc1)c1ccccc1` (stereo not drawn) gave TDP1 block -3%, Pin1 inh 0%, VDR inhibitor -21%, S-ASM inh -2%, Tb PFK block -2% and PLK1 PBD inh 24µM*.
Screening Cc1ccc2nc(CCl)[n+]([O-])c(-c3ccccc3)c2c1 returned Pin1 inh 1%, VDR inhibitor inconclusive, S-ASM inh -4%, Tb PFK block 1% and PLK1 PBD inh 3.4µM*.
For Oc1c(Cl)cc(CN2CCOCC2)c2cccnc12 the results were TDP1 block -4%[56.1 µM], Pin1 inh -4%, VDR inhibitor inconclusive, S-ASM inh 4%, Tb PFK block inconclusive and PLK1 PBD inh inconclusive.
O=c1c2cccnc2n(-c2ccccc2)n1Cc1ccc(Cl)cc1 was read as TDP1 block -12%, Pin1 inh 8%, VDR inhibitor -5%, S-ASM inh 33%, Tb PFK block 0% and PLK1 PBD inh 27µM*.
`N#Cc1c(NC(=O)C2CC(c3ccccc3Cl)=NO2)sc2c1CCC2` (stereo not drawn) gave TDP1 block 5%, Pin1 inh 12%, VDR inhibitor 12%, S-ASM inh -2%, Tb PFK block -4% and PLK1 PBD inh inconclusive.
CCC(CC)c1nnc(NC(=O)C2CC(=O)N(CCc3ccc(OC)c(OC)c3)C2)s1 (stereo not drawn) was read as TDP1 block -4%, Pin1 inh -6%, VDR inhibitor 0%, S-ASM inh -2%, Tb PFK block 16% and PLK1 PBD inh 2%.
CCCN1CNc2c(c(=O)[nH]c(=S)n2CCc2ccc(OC)cc2)C1 was read as TDP1 block 0%, Pin1 inh 0% and VDR inhibitor 0%.
Screening O=C1NC2(O)C(=O)c3ccccc3C2(O)N1 (stereo not drawn) returned TDP1 block -5%, Pin1 inh 5%, VDR inhibitor 5%, S-ASM inh 1%, Tb PFK block -4% and PLK1 PBD inh -2%.
For Cc1ccc(NC(=O)c2cc3ccccc3cc2O)cc1 the results were Pin1 inh -2%, VDR inhibitor inconclusive, S-ASM inh 1%, Tb PFK block 0% and PLK1 PBD inh 3%.
`O=C(COC(=O)/C=C/c1ccco1)NCCc1ccccc1` gave TDP1 block 28µM*, Pin1 inh 13%, VDR inhibitor -14%, S-ASM inh -8%, Tb PFK block -11% and PLK1 PBD inh -1%.
Screening COCCN1C(=O)N(c2cccc(OC)c2)C(=O)C1CC(=O)Nc1ccc(OC)cc1 (stereo not drawn) returned TDP1 block 2%, Pin1 inh 2%, VDR inhibitor -14%, S-ASM inh -1%, Tb PFK block 2% and PLK1 PBD inh -3%.
For Cc1ccc(S(=O)(=O)CCC(=O)c2ccc(F)cc2)cc1 the results were TDP1 block 1%, Pin1 inh -7%, VDR inhibitor inconclusive, S-ASM inh 5%, Tb PFK block -9% and PLK1 PBD inh 11µM*.
`NC(=O)c1ccc(SCC(=O)OCC(=O)NC2CCCCCCC2)c([N+](=O)[O-])c1` gave TDP1 block 1%, Pin1 inh -2%, VDR inhibitor -18%, S-ASM inh -3%, Tb PFK block 1% and PLK1 PBD inh 24µM*.
Screening COC(=O)Cn1c(=O)cnc2ccccc21 returned TDP1 block -2%, Pin1 inh 11%, VDR inhibitor 5%, S-ASM inh 8%, Tb PFK block -2% and PLK1 PBD inh -3%.
Clc1ccc(CN(CCCNc2ncnc(NCCCc3cnc[nH]3)n2)c2ccc(Br)cn2)cc1Cl was read as Pin1 inh 4%.
Screening Cc1nnc(NC(=O)c2ccco2)s1 returned TDP1 block 0%, Pin1 inh -1%, VDR inhibitor -5%, S-ASM inh 21%, Tb PFK block 0% and PLK1 PBD inh -11%.
COc1cccc(NC(=O)CSc2nnc(-c3ccco3)c(-c3ccco3)n2)c1 was read as VDR inhibitor 89µM*, S-ASM inh -13%, Tb PFK block inconclusive and PLK1 PBD inh 13µM*.
